{"source": "PubChem BioAssay (EPA / NIEHS)", "note": "Where “and” joins values, the source holds several entries; their conditions need not be identical. Equal entries are not always repeated. More than one record can exist for a structure, and the calls need not agree. Calls of active or inactive are those of the source. How the source made its calls: active means hit-call score of the fitted dose curve at least 0.9, where 1 is the maximum; inactive means score below 0.9."}
{"read-out": "Thrombomodulin, THBD (gene 7056)", "assay": "BSK_CASM3C_Thrombomodulin: BioMAP Diversity Plus: CASM3C Assay for Thrombomodulin Biomarker Activity (AID 2283051);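 further: thrombomodulin protein level measured by ELISA 24 h after dosing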", "conditions": "primary human coronary artery smooth muscle cells; actives raise or lower the signal"}
{"smiles": "O=C(O)C(F)(F)C(F)(F)C(F)(F)C(F)(F)C(F)(F)C(F)(F)C(F)(F)F", "outcome": "inactive"}
{"smiles": "CNC(=O)/C=C(\\C)OP(=O)(OC)OC", "outcome": "inactive"}
{"smiles": "CC1(c2ccc(Oc3ccccc3)cc2)OC(=O)N(Nc2ccccc2)C1=O", "note": "(stereo not given)", "outcome": "inactive"}
{"smiles": "O=C(Nc1ccccc1)Nc1cnns1", "outcome": "inactive"}
{"smiles": "COP(=S)(OC)Oc1ccc([N+](=O)[O-])cc1", "outcome": "inactive"}
{"smiles": "CNC(=O)Oc1cccc(N=CN(C)C)c1", "outcome": "inactive"}
{"smiles": "CCCN(CCOc1c(Cl)cc(Cl)cc1Cl)C(=O)n1ccnc1", "AC50": "3.97 µM (active)"}
{"smiles": "COC(=O)c1ccccc1S(=O)(=O)NC(=O)Nc1nc(C)nc(OC)n1", "outcome": "inactive"}
{"smiles": "Cc1cc(C)nc(NC(=O)NS(=O)(=O)c2ccccc2C(=O)OC2COC2)n1", "outcome": "inactive"}
{"smiles": "CCC(C)(C)C(=O)OC1=C(c2ccc(Cl)cc2Cl)C(=O)OC12CCCCC2", "AC50": "10.5 µM (active)"}
{"smiles": "CNC(=O)Oc1ccccc1OC(C)C", "outcome": "inactive"}
{"smiles": "Clc1ccccc1-c1nnc(-c2ccccc2Cl)nn1", "outcome": "inactive"}
{"smiles": "O=C1c2ccccc2C(=O)N1SC(Cl)(Cl)Cl", "AC50": "4.99 µM (active)"}
{"smiles": "Cc1[nH]c(=O)n(C(C)(C)C)c(=O)c1Cl", "outcome": "inactive"}
{"smiles": "C[C@H]1[C@H](c2ccc(Cl)cc2)SC(=O)N1C(=O)NC1CCCCC1", "AC50": "14.9 µM (active)"}
{"smiles": "COC(=O)c1ccccc1S(=O)(=O)NC(=O)N(C)c1nc(C)nc(OC)n1", "outcome": "inactive"}
{"smiles": "CCc1ccc(C(=O)NN(C(=O)c2cc(C)cc(C)c2)C(C)(C)C)cc1", "outcome": "inactive"}
{"smiles": "CC[C@H](C)[C@H]1O[C@]2(C=C[C@@H]1C)C[C@@H]1C[C@@H](C/C=C(\\C)[C@@H](O[C@H]3C[C@H](OC)[C@@H](O[C@H]4C[C@H](OC)[C@@H](O)[C@H](C)O4)[C@H](C)O3)[C@@H](C)/C=C/C=C3\\CO[C@@H]4[C@H](O)C(C)=C[C@@H](C(=O)O1)[C@]34O)O2", "note": "(tested in a mixture with another compound)", "outcome": "inactive"}
{"smiles": "O=S(=O)(O)C(F)(F)C(F)(F)C(F)(F)C(F)(F)C(F)(F)C(F)(F)C(F)(F)C(F)(F)F", "outcome": "inactive"}
{"smiles": "Oc1ccc(Cl)cc1Cc1ccccc1", "outcome": "inactive"}
{"smiles": "COP(=S)(OC)Oc1ccc(SC)c(C)c1", "outcome": "inactive"}
{"smiles": "COC(=O)c1ccccc1CS(=O)(=O)NC(=O)Nc1nc(OC)cc(OC)n1", "outcome": "inactive"}
{"smiles": "Oc1cc(Cl)ccc1Oc1ccc(Cl)cc1Cl", "AC50": "4.67 µM (active)", "outcome": "inactive"}
{"smiles": "OCCOc1ccccc1", "outcome": "inactive"}
{"smiles": "ClC1C(Cl)C(Cl)C(Cl)C(Cl)C1Cl", "note": "(stereo not given)", "outcome": "inactive"}
{"smiles": "CC(C)N(C(=O)COc1nnc(C(F)(F)F)s1)c1ccc(F)cc1", "outcome": "inactive"}
{"read-out": "Tissue Factor, F3 (gene 2152)", "assay": "BSK_CASM3C_TissueFactor: BioMAP Diversity Plus: CASM3C Assay for Tissue Factor Biomarker Activity (AID 2283052);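 further: cell surface tissue factor protein level read by ELISA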", "conditions": "primary human coronary artery smooth muscle cells; actives raise or lower the signal"}
{"smiles": "O=C(O)C(F)(F)C(F)(F)C(F)(F)C(F)(F)C(F)(F)C(F)(F)C(F)(F)F", "outcome": "inactive"}
{"smiles": "CNC(=O)/C=C(\\C)OP(=O)(OC)OC", "outcome": "inactive"}
{"smiles": "CC1(c2ccc(Oc3ccccc3)cc2)OC(=O)N(Nc2ccccc2)C1=O", "note": "(stereo not given)", "outcome": "inactive"}
{"smiles": "O=C(Nc1ccccc1)Nc1cnns1", "outcome": "inactive"}
{"smiles": "COP(=S)(OC)Oc1ccc([N+](=O)[O-])cc1", "outcome": "inactive"}
{"smiles": "CNC(=O)Oc1cccc(N=CN(C)C)c1", "outcome": "inactive"}
{"smiles": "CCCN(CCOc1c(Cl)cc(Cl)cc1Cl)C(=O)n1ccnc1", "outcome": "inactive"}
{"smiles": "COC(=O)c1ccccc1S(=O)(=O)NC(=O)Nc1nc(C)nc(OC)n1", "outcome": "inactive"}
{"smiles": "Cc1cc(C)nc(NC(=O)NS(=O)(=O)c2ccccc2C(=O)OC2COC2)n1", "outcome": "inactive"}
{"smiles": "CCC(C)(C)C(=O)OC1=C(c2ccc(Cl)cc2Cl)C(=O)OC12CCCCC2", "outcome": "inactive"}
{"smiles": "CNC(=O)Oc1ccccc1OC(C)C", "outcome": "inactive"}
{"smiles": "Clc1ccccc1-c1nnc(-c2ccccc2Cl)nn1", "outcome": "inactive"}
{"smiles": "O=C1c2ccccc2C(=O)N1SC(Cl)(Cl)Cl", "outcome": "inactive"}
{"smiles": "Cc1[nH]c(=O)n(C(C)(C)C)c(=O)c1Cl", "outcome": "inactive"}
{"smiles": "C[C@H]1[C@H](c2ccc(Cl)cc2)SC(=O)N1C(=O)NC1CCCCC1", "outcome": "inactive"}
{"smiles": "COC(=O)c1ccccc1S(=O)(=O)NC(=O)N(C)c1nc(C)nc(OC)n1", "outcome": "inactive"}
{"smiles": "CCc1ccc(C(=O)NN(C(=O)c2cc(C)cc(C)c2)C(C)(C)C)cc1", "outcome": "inactive"}
{"smiles": "CC[C@H](C)[C@H]1O[C@]2(C=C[C@@H]1C)C[C@@H]1C[C@@H](C/C=C(\\C)[C@@H](O[C@H]3C[C@H](OC)[C@@H](O[C@H]4C[C@H](OC)[C@@H](O)[C@H](C)O4)[C@H](C)O3)[C@@H](C)/C=C/C=C3\\CO[C@@H]4[C@H](O)C(C)=C[C@@H](C(=O)O1)[C@]34O)O2", "note": "(tested in a mixture with another compound)", "outcome": "inactive"}
{"smiles": "O=S(=O)(O)C(F)(F)C(F)(F)C(F)(F)C(F)(F)C(F)(F)C(F)(F)C(F)(F)C(F)(F)F", "outcome": "inactive"}
{"smiles": "Oc1ccc(Cl)cc1Cc1ccccc1", "AC50": "31.3 µM (active) [middle of 4 runs]", "outcome": "inactive"}
{"smiles": "COP(=S)(OC)Oc1ccc(SC)c(C)c1", "outcome": "inactive"}
{"smiles": "COC(=O)c1ccccc1CS(=O)(=O)NC(=O)Nc1nc(OC)cc(OC)n1", "outcome": "inactive"}
{"smiles": "Oc1cc(Cl)ccc1Oc1ccc(Cl)cc1Cl", "AC50": "28.3 µM (active) and 27.8 µM (active) and 22.2 µM (active)", "outcome": "inactive"}
{"smiles": "OCCOc1ccccc1", "outcome": "inactive"}
{"smiles": "ClC1C(Cl)C(Cl)C(Cl)C(Cl)C1Cl", "note": "(stereo not given)", "outcome": "inactive"}
{"smiles": "CC(C)N(C(=O)COc1nnc(C(F)(F)F)s1)c1ccc(F)cc1", "outcome": "inactive"}
